For seven compounds, AC50 and outcome results are on record in PubChem BioAssay (EPA / NIEHS).

Inconclusive results are not listed. More than one record can exist for a structure, and the calls need not agree. Activity calls are given as the source filed them. The calls were made as follows: active = hit-call score of the fitted dose curve at least 0.9, where 1 is the maximum; inconclusive = response in the unintended direction; inactive = score below 0.9.

Metabotropic glutamate receptor 1 (Rattus norvegicus), sequence (P23385 whole entry, looked up): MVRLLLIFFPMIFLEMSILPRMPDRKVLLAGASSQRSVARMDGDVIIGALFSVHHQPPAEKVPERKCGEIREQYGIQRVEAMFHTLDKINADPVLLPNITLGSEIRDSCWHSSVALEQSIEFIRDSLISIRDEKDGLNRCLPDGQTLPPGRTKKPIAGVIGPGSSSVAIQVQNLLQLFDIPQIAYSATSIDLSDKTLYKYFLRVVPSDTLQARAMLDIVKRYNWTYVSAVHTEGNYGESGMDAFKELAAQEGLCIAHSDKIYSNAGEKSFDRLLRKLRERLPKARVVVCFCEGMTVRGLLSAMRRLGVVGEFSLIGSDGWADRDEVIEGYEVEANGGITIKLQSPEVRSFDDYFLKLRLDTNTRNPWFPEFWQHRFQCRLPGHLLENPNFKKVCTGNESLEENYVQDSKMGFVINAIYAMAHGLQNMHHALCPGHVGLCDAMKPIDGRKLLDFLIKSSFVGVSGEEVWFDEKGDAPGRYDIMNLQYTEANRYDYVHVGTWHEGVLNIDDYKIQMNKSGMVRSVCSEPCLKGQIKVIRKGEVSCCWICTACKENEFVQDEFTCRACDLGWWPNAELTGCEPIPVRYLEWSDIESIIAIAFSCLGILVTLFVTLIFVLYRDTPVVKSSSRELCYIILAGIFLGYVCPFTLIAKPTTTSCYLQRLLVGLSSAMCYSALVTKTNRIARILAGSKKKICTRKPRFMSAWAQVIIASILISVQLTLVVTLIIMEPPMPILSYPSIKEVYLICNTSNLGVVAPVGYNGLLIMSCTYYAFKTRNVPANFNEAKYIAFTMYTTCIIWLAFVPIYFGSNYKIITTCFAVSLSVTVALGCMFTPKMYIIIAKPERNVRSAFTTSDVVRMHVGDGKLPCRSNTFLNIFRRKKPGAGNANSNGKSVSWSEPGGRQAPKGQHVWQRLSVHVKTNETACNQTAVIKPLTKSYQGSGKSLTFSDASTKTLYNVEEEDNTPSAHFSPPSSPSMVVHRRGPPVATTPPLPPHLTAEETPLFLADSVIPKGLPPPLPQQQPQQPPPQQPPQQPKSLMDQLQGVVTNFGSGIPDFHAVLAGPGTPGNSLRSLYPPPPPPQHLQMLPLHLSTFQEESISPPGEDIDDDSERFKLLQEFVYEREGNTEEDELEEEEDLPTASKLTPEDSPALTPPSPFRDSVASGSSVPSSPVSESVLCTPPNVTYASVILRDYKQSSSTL

One experiment has as its target Metabotropic glutamate receptor 1 (Rattus norvegicus) (UniProt P23385). Put plainly: NVS_GPCR_rmMGluR1: NovaScreen (NVS) G Protein-Coupled Receptor Assay for rat Glutamate Metabotropic Receptor 1 (MGluR1) (AID 2283305). The gist of the method:
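Binding to native receptor from rat cerebellum extract, measured as displacement of a radioligand (scintillation counting, filter separation) after 1 hour. Compounds tested at 25 uM in duplicate, then titrated to a 50 uM maximum.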
What is called AC50 is the concentration at which the activity in the assay is half-maximal. As to `CC[C@H](C)[C@H]1O[C@]2(C=C[C@@H]1C)C[C@@H]1C[C@@H](C/C=C(\C)[C@@H](O[C@H]3C[C@H](OC)[C@@H](O[C@H]4C[C@H](OC)[C@@H](O)[C@H](C)O4)[C@H](C)O3)[C@@H](C)/C=C/C=C3\CO[C@@H]4[C@H](O)C(C)=C[C@@H](C(=O)O1)[C@]34O)O2` (tested in a mixture with another compound), the AC50 is 9.49 µM (active). As for `CC(C)N(C(=O)COc1nnc(C(F)(F)F)s1)c1ccc(F)cc1`, the result was inactive.

On to `N#Cc1c(Cl)c(Cl)c(Cl)c(C#N)c1Cl`, for which the compound was classed as inactive.

For another experiment, the target named is rat Neurokinin-1 Receptor (NK1), Tacr1 (gene 24807) (UniProt P14600). Nature of the experiment: NVS_GPCR_rNK1: NovaScreen (NVS) G Protein-Coupled Receptor Assay for rat Neurokinin-1 Receptor (NK1) (AID 2283309). Put shortly: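 Competitive radioligand binding to NK1 in rat submaxillary membranes, 1 h incubation, filtration and scintillation read-out. Compounds first screened at 25 uM in duplicate, then concentration-response for actives; signal loss relative to DMSO.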
rat Neurokinin-1 Receptor (NK1), Tacr1 (gene 24807), sequence (P14600 whole entry, looked up): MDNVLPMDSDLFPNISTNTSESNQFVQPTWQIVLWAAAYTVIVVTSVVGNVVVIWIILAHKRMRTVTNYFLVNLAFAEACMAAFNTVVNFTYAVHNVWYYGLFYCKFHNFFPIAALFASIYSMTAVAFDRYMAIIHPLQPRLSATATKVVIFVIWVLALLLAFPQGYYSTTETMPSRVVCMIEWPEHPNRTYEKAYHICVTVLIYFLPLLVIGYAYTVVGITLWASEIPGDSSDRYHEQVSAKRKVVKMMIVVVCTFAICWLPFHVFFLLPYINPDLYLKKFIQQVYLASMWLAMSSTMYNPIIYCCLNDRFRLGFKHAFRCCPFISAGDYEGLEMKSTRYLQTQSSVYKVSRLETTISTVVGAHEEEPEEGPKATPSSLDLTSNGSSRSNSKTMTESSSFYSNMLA
Consider `O=C(Nc1ccccc1)Nc1cnns1`, for which the call was inactive. As for `CC(C)(C)C(O)C(Oc1ccc(Cl)cc1)n1cncn1` (stereo not drawn), the AC50 is 38.2 µM (active) and the result was inactive. `CCCN(CCOc1c(Cl)cc(Cl)cc1Cl)C(=O)n1ccnc1`: the compound was called inactive. As to `Oc1ccc(Cl)cc1Cc1ccccc1`, the call was inactive.
